# Most compounds without a hit are left out; they make up all but 3.5% or so of the library.
# FBW7 act: human FBW7 E3 ligase activation, primary screen; normalized activity (activation), % at 26.1 µM; AID 1259310; Q969H0; 650,000 compounds, 0.13% hits; AlphaScreen FBW7–phospho-cyclin E peptide binding, activator screen; in the data active means normalized activity above about 1.9%;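 further: purified mutant Fbw7 with reduced substrate affinity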
# TEAD-YAP block: TEAD-YAP interaction inhibition; 640,000 compounds, 1.4% hits; AID 1259422; inhibition, % at 9.12 µM; HEK-TIYL cells, TEAD-Gal4/YAP UAS-luciferase luminescence; in the data active means inhibition above about 32%;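 further: 0% = median of test compound wells and 100% = reference inhibitor wells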
# GPR151 ag: activates the human receptor GPR151; 650,000 compounds, 1% hits; AID 1508602; Q8TDV0; activation, % at 11.2 µM; PathHunter beta-arrestin GPR151 cells, luminescence; in the data active means activation above about 4.9%;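 further: 0% = median of compound wells and 100% = cells with positive control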
# MITF primary: blocks human microphthalmia-associated transcription factor; O75030; AlphaScreen MITF homodimerization, bead proximity signal; inhibition, % at 2.6 µM; 650,000 compounds, 0.91% hits; AID 1259374; in the data active means inhibition above about 50%;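 further: 0% = vehicle wells with protein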
# Target sequence (O75030 whole entry, looked up): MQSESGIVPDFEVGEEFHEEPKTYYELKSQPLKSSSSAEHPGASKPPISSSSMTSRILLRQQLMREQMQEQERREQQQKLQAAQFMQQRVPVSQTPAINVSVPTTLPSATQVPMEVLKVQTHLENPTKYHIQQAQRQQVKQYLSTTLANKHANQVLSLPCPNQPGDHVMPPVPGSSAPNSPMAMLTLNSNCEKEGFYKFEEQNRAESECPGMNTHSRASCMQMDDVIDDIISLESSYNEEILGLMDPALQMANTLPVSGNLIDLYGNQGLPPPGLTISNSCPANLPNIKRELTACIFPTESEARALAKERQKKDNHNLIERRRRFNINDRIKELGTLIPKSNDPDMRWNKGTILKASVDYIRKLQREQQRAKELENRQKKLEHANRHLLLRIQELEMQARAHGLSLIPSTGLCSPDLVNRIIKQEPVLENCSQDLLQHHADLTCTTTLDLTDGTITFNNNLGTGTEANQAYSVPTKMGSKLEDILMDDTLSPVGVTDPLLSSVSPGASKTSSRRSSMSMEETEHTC
# MITF confirm: confirmation of human MITF inhibitors; shares compounds with MITF primary; AlphaScreen MITF homodimerization, biotin/His-MITF beads; inhibition, % at 2.6 µM; 4,700 compounds, 16% hits; AID 1259372;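 active means inhibition above a cutoff derived from the DMSO control wells, cut at about 28% in these data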;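 further: 0% = MITF dimer wells with DMSO only; inhibitors lower the bead chemiluminescence by keeping MITF from dimerizing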
# AS interf DR: optically interferes with AlphaScreen signal in dose response; 480 compounds, 6% hits; IC50, µM; AlphaScreen optical interference counterscreen, cell-free; AID 1259373; shares compounds with MITF primary; call rule not given here
# AS interf ctr: optically interferes with AlphaScreen signal. shares compounds with MITF primary. LysRS AlphaScreen counterscreen, signal interference, triplicate. inhibition, % at 2.6 µM. 4,700 compounds, 7.6% hits. AID 1259376;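 active means inhibition above a cutoff derived from the DMSO control wells, cut at about 30% in these data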
# GPR151 conf act: human GPR151 activation, confirmation screen | 6,700 tested, under 10 active | shares compounds with GPR151 ag | activation, % at 11.2 µM | GPR151 PathHunter beta-arrestin cells, luminescence, 90 min; % of EA-reagent control over plate median | AID 1508609;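 active means mean percent activation across replicates above the confirmation screen cutoff of 4.91%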
# GPR119 ag: activates human GPR119 in a GPR151 counter-screen | GPR119 PathHunter beta-arrestin cells, luminescence, 90 min; 0 = compound-well median, 100 = enzyme-acceptor control | 6,700 compounds, 0.3% hits | shares compounds with GPR151 ag | activation, % at 11.2 µM | AID 1508611;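 active means mean percent activation in the counterscreen above 29.09%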;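 further: counterscreen on off-target GPR119 to flag nonselective hits from the GPR151 activator screen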
# Active calls of the source: *; i = inactive; . = no result given.
SMILES,FBW7 act,TEAD-YAP block,GPR151 ag,MITF primary,MITF confirm,AS interf ctr,others
O=C(Nc1cc([N+](=O)[O-])ccc1Cl)c1ccccc1Cl,0,3,0,9,.,.,
Cc1ccccc1N1CCN(C2=NC(=O)/C(=C\c3ccccc3OC(C)C)S2)CC1,0,0,0,-1,.,.,
COC(=O)/C=C\C(=O)Nc1ccc(NC(C)=O)cc1,0,0,-1,11,.,.,
CC(NCCN(C)C)C(=O)Nc1ccc2c(c1)OCO2 (stereo unspecified),0,3,0,73*,3,2,
CCCN(CC1CC1)C(=O)C1CCN(Cc2ccc(C)cc2)CC1,0,3,5.2*,53*,12,7,GPR151 conf act=-1;GPR119 ag=-2
Clc1ccc(CN2CCN(C3CCCC3)CC2)cc1,0,-6,1,45,.,.,
Cn1c(C2COc3ccccc3O2)nc2cc(-c3cn[nH]c3)ccc21 (stereo unspecified),0,-57,0,11,.,.,
CCN1CCN(CCOc2ccc(Cl)c(C)c2C)CC1,0,0,7.7*,75*,13,11,GPR151 conf act=1;GPR119 ag=1
CCc1nc2ccccc2c(NC(=O)CNC(C)(C)CC(C)(C)C)c1C,0,1,1,70*,14,-6,
N#CC1(C#N)[C@H](c2cccnc2)[C@@H](C(=O)c2ccccc2)N2c3ccc(Cl)cc3C=C[C@@H]21,0,-4,1,11,.,.,
NC(=O)c1ccc(-c2cccs2)s1,0,-6,0,59*,39*,3,AS interf DR=>7.3
COc1ccccc1-c1nnc(NC(=O)c2ccc(C(C)(C)C)cc2)o1,0,15,-1,5,.,.,
COc1cc(OC)c(OC)cc1CN1CCC(N2CCCCC2)CC1,0,-7,6.1*,60*,20,17,GPR151 conf act=0;GPR119 ag=10
Cn1cc(-c2cnc3ccc(NCc4cccs4)nn23)cn1,2,13,0,-1,.,.,
CCOC(=O)C1=C(O)CSC1=NC(=O)c1ccc(OC)cc1,0,-3,0,52*,-17,-1,
CCC(=O)n1c(=O)oc2ccc(Cl)cc21,0,-10,0,-11,.,.,
O=S(=O)(c1ccc(F)cc1)N1CCC(O)(c2cccnc2)CC1,0,-1,-1,72*,12,17,
CCc1cc(OCCN2CCN(CC)CC2)ccc1Cl,0,-1,7.0*,70*,8,17,GPR151 conf act=-1;GPR119 ag=-9
COc1cc(OC)c(OC)cc1CN1CCN(C2CCN(Cc3ccccc3)CC2)CC1,0,-2,-2,59*,2,1,
CCCC(CCC)C(=O)Nc1noc2ncccc12,0,5,-3,14,.,.,
Brc1c(OCCCN2CCNCC2)ccc2ccccc12,0,-18,18*,56*,6,-1,GPR151 conf act=0;GPR119 ag=-5
O=C1N[C@@H](Cc2c[nH]c3ccccc23)C(=O)N2CCN(C(=O)NC3CCCCC3)C[C@H]12,0,12,-2,76*,72*,-9,AS interf DR=>6.5
Cc1ccc(OCCCN2CCN(C)CC2)c([N+](=O)[O-])c1,0,11,5.2*,76*,-7,-4,GPR151 conf act=0;GPR119 ag=-6
O=c1oc(-c2ccccc2F)nc2sc3c(c12)CCCC3,0,0,0,8,.,.,
COc1ccc(Br)cc1CN1CCN(Cc2cccn2C)CC1,0,1,1,67*,19,16,
SMILES,FBW7 act,TEAD-YAP block,GPR151 ag,MITF primary,MITF confirm,AS interf ctr,others
CC(C)CC(=O)N1CCN(C2CCC(C)CC2)CC1 (stereo unspecified),0,2,-2,59*,-2,12,
Cc1ccc(Cn2nnc3c(=O)[nH]c(C4CCCN(C(=O)C(C)(C)C)C4)nc32)cc1 (stereo unspecified),0,3,-1,67*,1,9,
CN(CCCNC(=O)C1CCN(c2nnc(N3CCCC3=O)s2)CC1)C1CCCCC1,0,3,1,-2,.,.,
Cc1nc2ccccn2c1-c1ccnn1S(=O)(=O)c1ccc(F)cc1,0,-3,-1,73*,-2,2,
Cc1cccn2cc(-c3c[nH]c4ccccc34)nc12,0,-46,1,1,.,.,
COc1cc(CN2CCN(Cc3ccc(SC)cc3)CC2)cc2c1OCO2,0,10,0,65*,12,7,
O=C(c1ccco1)N1CCN(Cc2cccnc2)CC1,0,7,-1,66*,3,-1,
C[C@@H](OCc1ccccc1)[C@@H]1NC(=O)[C@H]2CN(C(=O)NC3CCCCC3)CCN2C1=O,-1,-1,3,80*,73*,-7,AS interf DR=>6.5
COC(=O)c1cc(Br)ccc1NC(=O)c1cccc(Cl)c1,0,-1,0,-11,.,.,
O=C(CCc1ccco1)Nc1ccc(-c2cn3c4c(nnc3n2)CCCC4)cc1,0,-13,2,72*,58*,-5,AS interf DR=>6.5
CCCCNCCCOc1ccc(OCC)cc1,0,7,0,51*,7,6,
CCOc1cc(CN2CCN(C3CCCCCC3)CC2)ccc1OC,0,-5,0,55*,-1,8,
COc1cc(/C=c2\sc3nc4ccccc4n3c2=O)ccc1OCc1ccccc1,0,7,1,13,.,.,
Cn1c(=O)c(=O)n(C)c2cc(S(=O)(=O)Nc3cccc(C(F)(F)F)c3)ccc21,0,2,1,-3,.,.,
Cc1cc(C)c(C(=O)/C=C/c2ccc(N(C)C)cc2)c(=O)[nH]1,0,10,1,-3,.,.,
Cc1ccc(C(=O)N(CCCO)Cc2cc3cc4c(cc3[nH]c2=O)OCO4)cc1,0,2,-1,14,.,.,
Cc1c(/C=C(\C#N)c2ccccn2)cc(C#N)n1C,0,2,1,-10,.,.,
O=[N+]([O-])c1ccc(C2Nc3ccc(Br)cc3C(c3ccccc3)O2)cc1 (stereo unspecified),0,6,2,57*,-4,2,
CCCOC(=O)C1=C(C)NC2=C(C(=O)CCC2)C1c1cc(Br)c(O)c(OCC)c1 (stereo unspecified),0,-3,0,13,.,.,
Cc1cc(O)c2c(c1)Cc1cccc(O)c1C2=O,0,2,5.4*,116*,115*,-25,AS interf DR=>6.5;GPR151 conf act=1;GPR119 ag=-7

# Screening data deposited in PubChem by The Scripps Research Institute Molecular Screening Center.
